TrxR1 substrate: rat thioredoxin reductase 1 substrate activity. Potency, µM (top dose mostly 114 µM), without a hit: top-dose activity change, negative = substrate turnover. 0.01% of 390,000 active. AID 588456. O89049. purified TrxR1 substrate turnover, NADPH consumption readout; note: potency is the fitted concentration of half-maximal effect; nearly all actives have a fitted effect of over 50% in size
Target sequence (O89049 whole entry, looked up): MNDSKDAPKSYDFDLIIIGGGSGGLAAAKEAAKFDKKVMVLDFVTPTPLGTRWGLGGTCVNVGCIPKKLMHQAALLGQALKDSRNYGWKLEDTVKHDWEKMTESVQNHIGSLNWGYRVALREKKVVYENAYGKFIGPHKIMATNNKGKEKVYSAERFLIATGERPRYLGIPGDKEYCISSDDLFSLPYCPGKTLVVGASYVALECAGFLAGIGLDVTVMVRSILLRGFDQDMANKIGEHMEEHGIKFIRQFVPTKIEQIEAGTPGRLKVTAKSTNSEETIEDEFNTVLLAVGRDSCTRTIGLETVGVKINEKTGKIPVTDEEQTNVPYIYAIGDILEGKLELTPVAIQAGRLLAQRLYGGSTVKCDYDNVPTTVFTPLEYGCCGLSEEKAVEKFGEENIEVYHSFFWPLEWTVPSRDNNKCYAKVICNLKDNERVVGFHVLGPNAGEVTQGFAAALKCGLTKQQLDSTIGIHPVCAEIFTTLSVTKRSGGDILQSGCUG
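Rat TrxR1, dispensed at 90 nM, was prereduced with 400 uM NADPH (final) for 5 min at ~22 deg C, then incubated with compound 15 min before 400 uM selenite. A first-read NADPH fluorescence drop versus no-compound background flagged substrates.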
TrxR1 inh: inhibitors of rat thioredoxin reductase 1 | O89049 | recombinant rTrxR1, NADPH fluorescence consumption, selenite substrate | Potency, µM (doses to about 114 µM), inactives show at the highest dose activity change, negative = inhibition, most hits filed as inhibitors | 1% of 390,000 active | AID 588453; note: potency is the fitted concentration of half-maximal effect; nearly all actives have a fitted effect of over 65% in size
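Rat TrxR1 (90 nM in the dispensed reagent) was pre-reduced with 400 uM NADPH for 5 min at room temperature, then incubated with compound for 15 min. After 400 uM selenite was added, NADPH fluorescence (Ex 340/Em 450 nm) was followed for 8 min.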
Coupling enz: inhibits coupling enzyme system, counter-screen for aldolase hits | 0.67% of 290,000 active | activity change, negative = inhibition, % at 58.2 µM, hits read low | coupling enzyme system counterscreen, AmpLite Red fluorescence; in the data active = activity change below about -30%
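Coupling enzymes only (glyceraldehyde-3-phosphate) + compound, at 57.5 uM final, 10 min RT; add substrate/coupling/AmpLite Red mix, 20 min RT; fluorescence ex 525/em 598 nm. Actives flag coupling-system interference.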
Gal4-VP16 FLuc: Gal4-VP16 reporter inhibition counter-screen; Drosophila S2 Gal4-VP16 UAS-luciferase, luminescence, 20 h; Potency, µM (titrated, usually from 53.6 µM), inactives show top-dose activity, negative = inhibition, most hits filed as inhibitors; 3.5% of 310,000 active;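 note: Gal4-VP16 expression switched on by copper sulfate through the metallothionein promoter; potency is the fitted concentration of half-maximal effect; nearly all actives have a fitted effect of over 50% in size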
GALK inhibitor: galactokinase (human) inhibition. P51570. Purified GALK, Kinase-Glo residual ATP luminescence. Potency, µM (highest dose often 57.5 µM), without a hit: top-dose activity change, negative = inhibition, actives largely listed as inhibitors. 0.007% of 270,000 active. AID 1868; note: potency is the fitted concentration of half-maximal effect
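ATP-depletion format; final 35 uM ATP, 100 uM D-galactose, 5 nM enzyme; pH 8.0 HEPES/Mg2+ buffer; 60 min RT; luminescence read 10 min after detection reagent.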
RORg inh: blocks mouse ROR gamma transcriptional activity. P51450. Drosophila S2 Gal4-RORgamma UAS-luciferase reporter, 20 h. Potency, µM (highest dose often 53.6 µM), without a hit: top-dose activity change, negative = inhibition, actives largely listed as inhibitors. 5.4% of 310,000 active. AID 2551; note: potency is the fitted concentration of half-maximal effect; nearly all actives have a fitted effect of over 60% in size
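Stable Schneider cell line, Gal4 DNA-binding domain fused to ROR gamma, UAS-luciferase. Cmpd 1 hr RT → CuSO4 700 uM final → 20 hr RT → luciferase reagent 10 min → luminescence.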
The depositor's hits bear a star; i = inactive; ? = inconclusive; / = not tested or not shown; ! = not confirmed by another sample; [ ] = another dose, or the depositor's remark. The list is not random: actives were taken first. Their share in the collection is about 5.9%. Unless noted, calls come from the whole dose curve; as a rule, active = well fitted curve in the direction sought with a large enough effect; inconclusive = small, poorly fitted or top-dose-only effect, or another doubt; inactive = no such curve, though single readings can be large; an effect the other way counts as inactive or inconclusive. % is set by controls: 0 for no effect and ±100 for the full control effect.

SMILES	TrxR1 substrate	TrxR1 inh	Coupling enz	Gal4-VP16 FLuc	GALK inhibitor	RORg inh
COCOC1CCC2C3CCC4=CC(=O)CCC4=C3C=CC12C (configuration not stated)	3%	40µM*	/	/	/	/
O=C(c1cccc(C(F)(F)F)c1)C1CCCN(Cc2ncc[nH]2)C1 (configuration not stated)	7%[57.1 µM]	11%[57.1 µM]	0	16µM*	9%	18%
COC(=O)C1CN(C#N)N(c2ccc(Cl)cc2)C12c1ccccc1-c1ccccc12 (configuration not stated)	5%[57.1 µM]	?	-4	0.79µM*	-5%	0.56µM*
O=C(N/N=C/c1c(O)n(-c2ccccc2)c(=O)[nH]c1=O)c1ccncc1	-16%	-31%	1	-5%	1%	-7%
CC(=O)Oc1ccc(Cl)c2cccnc12	/	/	-9	0.71µM*	/	0.56µM*
Cc1ccc2c(c1)Cc1c(C(=O)NC3CCCCC3)nn(-c3ccc(Cl)cc3Cl)c1-2	/	/	-12	3%	/	1%
CC1(C)C(C(=O)N2CCN(c3ccc(Cl)cc3)CC2)C1(C)C	-4%	7%	-1	-11%	-1%	19%
CCCNC(=O)N1[C@H]2CC[C@@H]1C(C(=O)OC)=C(c1ccc(C(C)=O)cc1)C2	-4%	-13%	/	/	/	/
Cn1cccc1/C=C1\C(=O)NC(=O)N(Cc2ccco2)C1=O	-2%	-27%	-3	4%[10 µM]	-2%	-5%
CN(C(=O)Cc1ccc(Cl)c(Cl)c1)[C@H](CN1CCCC1)c1cccc(N=C=S)c1	/	/	1	?	/	32µM*
Cc1cc(OCC(=O)N2CCN(CCc3ccncc3)CC2)ccc1Cl	-2%	?	/	/	/	/
C=C1[C@@H](C)[C@H]2[C@H](Cc3ccccc3)NC(=O)[C@]23OC(=O)/C=C/[C@H](O)CCC[C@@H](C)C/C=C/[C@H]3[C@@H]1O	4%	50µM*!	2	3%	-2%	6%
O=C(O)c1sccc1Oc1ccc(F)cc1[N+](=O)[O-]	4%[57.1 µM]	?	-1	7%	0%	-33%
CN(C)c1ccc(/C=C/[N+](=O)[O-])cc1	1%	-12%	0	13µM*	3%	11µM*
O=C1CC2OCC=C3CN4CC[C@]56c7ccccc7N1[C@H]5[C@H]2C3C[C@H]46 (some centres not stated)	/	/	5	-1%	/	4%
O=C(CNC(=O)c1ccc(Cl)cc1)Nc1ccc(Br)cc1C(=O)c1ccccc1	6%[57.1 µM]	11%[57.1 µM]	4	-3%	-4%	?
COC(=O)C1=C(c2ccc(OC)c(OC)c2)C[C@@H]2CC[C@H]1N2C(=O)N1CCCCC1	0%	11%	/	/	/	/
C=C(C)CCl	/	/	/	3%	/	2%
CS(=N)(=O)CC[C@H](N)C(=O)O (some centres not stated)	11%[57.1 µM]	i	/	/	/	/
CCOc1cc(C)cc2oc(=O)c3c(c12)CCCC3	-1%	-12%	5	-1%	0%	-2%
CN[C@@H](C)[C@H](O)c1ccccc1	-2%	25µM*!	/	/	/	/
NC(N)=NN=C(/C=C/c1ccc([N+](=O)[O-])o1)/C=C/c1ccc([N+](=O)[O-])o1	/	/	/	?	/	5µM*
COc1cc(O)c(C(=O)O)c(-c2cc(O)c(O)cc2C)c1	0%[57.1 µM]	0.79µM*	3	-4%	-6%	29%
Clc1cccc(/C=N\Nc2nccs2)c1	-20%	?	-3	?	1%	11µM*
CC1OC(OC2C(O)CC(OC3C(O)CC(OC4CCC5(C)C(CCC6C5CCC5(C)C(C7=CC(=O)OC7)CCC65O)C4)OC3C)OC2C)CC(O)C1O (configuration not stated)	/	/	5	-7%	/	1.1µM*
SMILES	TrxR1 substrate	TrxR1 inh	Coupling enz	Gal4-VP16 FLuc	GALK inhibitor	RORg inh
O=c1[nH]c(=S)n(CCC2=CCCCC2)c(O)c1C=NCc1cccnc1	/	/	1	-7%	0%	-24%
CCOP(=O)(C1=C(O)C(=O)C(C(C)(C)C)=CC1=O)c1ccccc1 (configuration not stated)	8%	4.5µM*	-13	18%	-3%	-2%
C=CCC1([C@@H](C)CCC)C(=O)NC(=O)NC1=O	0%	19%	/	/	/	/
CC1OC(=O)C(C(C)C)NC(=O)C(C(C)C)OC(=O)C(C(C)C)NC(=O)C(C)OC(=O)C(C(C)C)NC(=O)C(C(C)C)OC(=O)C(C(C)C)NC(=O)C(C)OC(=O)C(C(C)C)NC(=O)C(C(C)C)OC(=O)C(C(C)C)NC1=O (configuration not stated)	/	/	-7	0.56µM*	/	0.25µM*
c1ccc(Cn2ccnc2)cc1	8%	14%	6	0%	1%	6%
Cc1cc([N+](=O)[O-])c2ccccc2[n+]1[O-]	4%	-35%	-12	3.5µM*	1%	?
CCCNC(=O)c1c(N)n(Cc2ccc3c(c2)OCO3)c2nc3ccccc3nc12	20%	24%	-21	-17%	-1%	11%
Cc1ccc(-c2cn3c(=S)[nH]nc3s2)cc1	-9%	-43%	1	?	-2%	2.8µM*
C=Cn1ccnc1P(=S)(c1nccn1C=C)c1nccn1C=C	6%	25%	3	9%	-1%	-38%
CC1CN=C(Nc2ccc(F)cc2)S1 (configuration not stated)	11%[57.1 µM]	25%[57.1 µM]	4	5%	10%	?
COc1cc(OC)c2c(c1)OC(c1ccc(OC)c(OC)c1)C(O)C2 (configuration not stated)	/	/	-1	-16%	/	13%
C=C1C(=O)O[C@@H]2C[C@@H](C)[C@@H]3C=CC(=O)[C@@]3(C)[C@@H](OC(=O)CC(=O)O[C@H]3[C@@H]4C(=C)C(=O)O[C@@H]4C[C@@H](C)[C@@H]4C=CC(=O)[C@]43C)[C@H]12	3%	?	1	0.63µM*	-12%	1.1µM*
CN1CCC(O)(c2cccs2)C(C(=O)c2cccs2)C1 (configuration not stated)	1%[11.4 µM]	?	0	3.2µM*	0%	4µM*
Nc1c(C(=O)NC2CCCC2)c2nc3ccccc3nc2n1CC1CCCO1 (configuration not stated)	11%[11.4 µM]	-18%[11.4 µM]	-46*	-4%	2%	2%
O=C1NC(=O)N(Cc2ccc(F)cc2)C(=O)/C1=C/c1cccs1	14%[57.1 µM]	18µM*	5	-14%	4%	1%
CC(=NCc1cccnc1)c1c(O)n(C2CCCCC2)c(=O)[nH]c1=O	0%	20%	-3	-17%	0%	6%
CCCCN1C(=O)NC(=O)/C(=C/c2cnc(SC)nc2)C1=O	3%[57.1 µM]	?	7	6%	-1%	-24%
C[C@H]1COC2=C1C(=O)C(=O)c1c2ccc2c1CCCC2(C)C	-7%	28µM*	-23	-11%	3%	-8%
CCCCC/C=C\C/C=C\C/C=C\C/C=C\CCCC(=O)NCCO	/	/	-11	-1%	/	38%

Source: PubChem (National Center for Advancing Translational Sciences (NCATS))
